Assay results taken from PubChem BioAssay.
Results with a measured potency or affinity are listed apart. Results filed as inconclusive are left out. The source made the active and inactive calls.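 Rule for the calls, unless noted: active = a dose-response fit showing signal loss, with half-maximal concentration no higher than twice the top tested dose; inconclusive = flat fit between 30% and 70% signal loss, or poor fit; inactive = the rest.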

Assays:
[1] = Cryptococcus neoformans growth inhibition, dose response, Alamar Blue, cherry-picks (AID 686998;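 active = falling signal with fitted half-maximal potency no higher than twice the top valid tested dose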); conditions: 24 h; series mostly up to 35 µM
[2] = inducers of Cryptococcus neoformans cell lysis, dose response, AK release luminescence, cherry-picks (AID 687000;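 active = fitted dose curve reaches 40% lysis signal rise at or below the highest valid concentration tested for that sample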;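 note: luminescent detection of adenylate kinase leaking from lysed yeast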); conditions: C. neoformans lysis, adenylate kinase release luminescence, 4 h, 100% = twice the neutral-control signal; series mostly up to 15 µM
[3] = HepG2 cell cytotoxicity, dose response, cytotoxicity control, cherry-picks, set 2 (AID 687002); conditions: HepG2 viability, ATP luminescence (CellTiter-Glo), 48 h; series mostly up to 26 µM
[4] = HeLa cell cytotoxicity, dose response, cytotoxicity control, ATP luminescence, cherry-pick samples (AID 687004;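 active = a fitted half-maximal concentration no higher than twice the top valid tested dose, with signal falling as cells die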); conditions: HeLa viability, ATP luminescence (CellTiter-Glo), 48 h; series mostly up to 26 µM

Measured: outcome

C[C@@H]1CN([C@H](C)CO)C(=O)c2c(c3ccccc3n2C)-c2ccccc2CO[C@H]1CN(C)S(=O)(=O)c1ccc(Cl)cc1
inactive: [1] | [2] | [3]

C[C@@H]1CN([C@H](C)CO)S(=O)(=O)c2ccc(C#Cc3ccc(F)cc3)cc2O[C@H]1CN(C)C(=O)NC1CCCC1
inactive: [1] | [2] | [3]

COc1ccccc1C(=O)Nc1ccc2c(c1)C(=O)N(C)C[C@H](OC)[C@@H](C)CN(CC1CC1)[C@@H](C)CO2
inactive: [1] | [2] | [3]

CN1C(=O)c2cc(NC(=O)NC3CCCC3)ccc2OC[C@H]2O[C@@H](CC(=O)NC3CCC3)CC[C@@H]21
inactive: [1] | [2] | [3]

CN1C(=O)c2cc(NC(=O)Nc3ccc(Cl)cc3)ccc2OC[C@H]2O[C@@H](CC(=O)NCCN3CCCCC3)CC[C@@H]21
inactive: [1] | [2] | [3]

O=C(Nc1ccccc1)N1CCCCN2[C@H](CO)[C@@H](c3ccc(C#CC4CC4)cc3)[C@@H]2C1
inactive: [1] | [2] | [3]

CCCC#Cc1ccc2c(c1)O[C@H](CN(C)CCC)[C@H](C)CN([C@@H](C)CO)S2(=O)=O
inactive: [1] | [2] | [3]

COc1cccc(S(=O)(=O)N2C[C@@H](O)COC[C@H]3O[C@H](CC(=O)Nc4ccccc4)CC[C@@H]32)c1
inactive: [1] | [2] | [3]

O=C1CCC(C(=O)Nc2cccc(C(F)(F)F)c2)N1 (stereo unspecified)
inactive: [1] | [2] | [3]

C[C@@H]1CN([C@@H](C)CO)C(=O)Cc2cc(NC(=O)Nc3cccc4ccccc34)ccc2O[C@@H]1CN(C)S(=O)(=O)c1cccs1
inactive: [1] | [2] | [3]

Cc1noc(C)c1NC(=O)Nc1ccc2c(c1)C(=O)N(C)[C@@H]1CC[C@H](CC(=O)N[C@H]3CCN(Cc4ccccc4)C3)O[C@@H]1CO2
inactive: [1] | [2] | [3]

C[C@@H]1CN([C@@H](C)CO)C(=O)CCCn2nncc2CO[C@@H]1CN(C)Cc1cccc(C(F)(F)F)c1
inactive: [1] | [2] | [3]

COc1ccc(C(=O)NC(=S)Nc2cccc(Cl)c2N2CCOCC2)cc1[N+](=O)[O-]
inactive: [1] | [2] | [3]

C[C@H]1CN([C@@H](C)CO)S(=O)(=O)c2ccc(C#Cc3cccc(F)c3)cc2O[C@@H]1CN(C)C(=O)NC1CCCCC1
inactive: [1] | [2] | [3]

C[C@@H]1CN([C@@H](C)CO)C(=O)c2cc(NC(=O)Nc3cccc4ccccc34)ccc2O[C@@H]1CN(C)C(=O)Nc1ccccc1
inactive: [1] | [2] | [3]

CS(=O)(=O)c1ccc(-c2cnc3c(NC=O)cc(-c4ccsc4)cn23)cc1
inactive: [1] | [2] | [3]

CCCNC(=O)C[C@H]1C[C@H]2c3cc(NC(=O)Nc4ccc(OC)cc4)ccc3O[C@H]2[C@@H](CO)O1
inactive: all assays above

CC(C)NC(=O)Nc1ccc2c(c1)CC(=O)N([C@@H](C)CO)C[C@@H](C)[C@@H](CN(C)S(=O)(=O)c1ccc(Cl)cc1)O2
inactive: all assays above

CC(C)NC(=O)Nc1cccc2c1O[C@H](CN(C)C)[C@H](C)CN([C@@H](C)CO)C2=O
inactive: all assays above

COc1cccc(S(=O)(=O)Nc2ccc3c(c2)[C@H]2C[C@H](CC(=O)NCc4ccccc4F)O[C@@H](CO)[C@H]2O3)c1
inactive: all assays above

C[C@@H]1CN([C@H](C)CO)C(=O)c2cc(-c3ccc(C#N)cc3)cnc2O[C@@H]1CN(C)C(=O)Nc1ccc(F)cc1
inactive: all assays above

COCC(=O)N1[C@H](C#N)[C@H](c2ccc(C#Cc3ccccc3F)cc2)[C@H]1CO
inactive: all assays above

O=C(C[C@H]1C[C@@H]2c3cc(NC(=O)CC4CC4)ccc3O[C@@H]2[C@@H](CO)O1)NCc1cccc(F)c1
inactive: all assays above

CC(C)NC(=O)N(C)C[C@@H]1OCCCC[C@H](C)Oc2ccc(NC(=O)c3ccccc3)cc2C(=O)N([C@H](C)CO)C[C@H]1C
inactive: all assays above

CCC(=O)N1[C@H](C(=O)Nc2ccccc2)[C@@H](CO)[C@@H]2Cn3c(ccc(-c4ccncc4)c3=O)[C@@H]21
inactive: all assays above

C[C@@H]1CN([C@H](C)CO)C(=O)Cc2cc(NC(=O)Nc3cccc4ccccc34)ccc2O[C@@H]1CN(C)Cc1ccc(C(=O)O)cc1
inactive: all assays above

Cc1noc(C)c1NC(=O)Nc1ccc2c(c1)C(=O)N(C)[C@H]1CC[C@H](CC(=O)N[C@H]3CCN(Cc4ccccc4)C3)O[C@H]1CO2
inactive: all assays above

C[C@H](CO)N1C[C@H](C)[C@@H](CN(C)Cc2cccc(C(F)(F)F)c2)OCc2cnnn2CCCC1=O
inactive: all assays above

O=C(c1cc(Br)ccc1Cl)N1CCN(c2ccccn2)CC1
inactive: all assays above

Cc1cccc(C)c1NC(=O)CN1CCCC1
inactive: all assays above

CC(C)NC(=O)NCC[C@@H]1CC[C@@H](NC(=O)CN(C)C)[C@@H](CO)O1
inactive: all assays above

CCC(=O)N[C@H]1C=C[C@@H](CC(=O)OC)O[C@@H]1CO
inactive: all assays above

CNC(=O)CSc1ncnc2c1cnn2-c1ccccc1
inactive: all assays above

CCC(=O)N[C@H]1C=C[C@H](CC(=O)NCC2CCCCC2)O[C@@H]1CO
inactive: all assays above

CCS(=O)(=O)N1CCCCN2[C@H](C1)[C@@H](c1ccc(-c3ccc(C#N)cc3)cc1)[C@@H]2CO
inactive: all assays above

O=C(C[C@H]1CC[C@@H](NC(=O)c2ccc3c(c2)OCO3)[C@@H](CO)O1)NCc1ccc(F)cc1
inactive: all assays above

CCC(=O)N(C)C[C@H]1Oc2cc(C#CC(C)(C)O)ccc2S(=O)(=O)N([C@H](C)CO)C[C@@H]1C
inactive: all assays above

COc1cccc(S(=O)(=O)Nc2ccc3c(c2)[C@H]2C[C@H](CC(=O)NCc4cccc(F)c4)O[C@@H](CO)[C@H]2O3)c1
inactive: all assays above

COc1ccccc1-c1cnc2c(c1)C(=O)N([C@@H](C)CO)C[C@@H](C)[C@H](CN(C)C(=O)c1cccnc1)O2
inactive: all assays above

Cc1noc(C)c1NC(=O)Nc1ccc2c(c1)C(=O)N([C@H](C)CO)C[C@H](C)[C@H](CN(C)CC1CCCCC1)O2
inactive: all assays above

O=C(NC1CCCC1)N1CCCCN2[C@H](CO)[C@H](c3ccc(-c4cncnc4)cc3)[C@@H]2C1
inactive: all assays above

C[C@H](CO)N1C[C@H](C)[C@@H](CN(C)S(C)(=O)=O)Oc2cc(C#Cc3ccccc3)ccc2S1(=O)=O
inactive: all assays above

CNC(=O)C[C@H]1CC[C@H]2[C@H](COc3ccc(NC(=O)Nc4ccccc4)cc3C(=O)N2C)O1
inactive: all assays above

O=C(NC1CCCCC1)N[C@@H]1CC[C@@H](CCNS(=O)(=O)c2ccc(Cl)cc2)O[C@H]1CO
inactive: all assays above

COc1ccccc1C(=O)N1C[C@H]2[C@@H](c3ccccc31)[C@@H](CO)N2C(=O)Cc1ccccc1
inactive: all assays above

C[C@@H]1CN([C@H](C)CO)C(=O)c2cc(/C=C/c3ccccc3)cnc2O[C@@H]1CN(C)S(C)(=O)=O
inactive: all assays above

Cc1cc(C)c(NC(=O)C(C)N2CCCCCC2)c(C)c1 (stereo unspecified)
inactive: all assays above

Cc1cccc(NC(=O)C2NC(=O)CC2c2ccccc2)c1C (stereo unspecified)
inactive: all assays above

COc1cccc(S(=O)(=O)N(C)C[C@@H]2Oc3ncc(-c4cccc(F)c4)cc3C(=O)N([C@H](C)CO)C[C@@H]2C)c1
inactive: all assays above

COc1ccc(S(=O)(=O)Nc2ccc3c(c2)C(=O)N([C@H](C)CO)C[C@H](C)[C@H](CN(C)C(=O)Nc2ccccc2)O3)cc1
inactive: all assays above

Cc1ccc(NC(=O)C2(C)CCN2C(=O)C2CCCCC2)cc1C (stereo unspecified)
inactive: all assays above

C[C@@H]1CN([C@H](C)CO)C(=O)c2cc(-c3cccc(F)c3)cnc2O[C@H]1CN(C)Cc1ccccc1
inactive: all assays above

Cc1noc(C)c1S(=O)(=O)N(C)C[C@H]1OCCCC[C@@H](C)Oc2ccc(NC(=O)CCCCCC(=O)Nc3ccccc3N)cc2C(=O)N([C@@H](C)CO)C[C@@H]1C
inactive: all assays above

Cc1ccc(S(=O)(=O)N[C@H]2CC[C@H](CCNC(=O)C3CCCC3)O[C@@H]2CO)cc1
inactive: all assays above

C[C@H]1CN([C@@H](C)CO)C(=O)c2cc(Br)cnc2O[C@@H]1CN(C)Cc1ccccn1
inactive: all assays above

CN1[C@@H]2c3ccc(-c4cccnc4)c(=O)n3C[C@@H]2[C@@H](CO)[C@@H]1C(=O)N1CCc2ccccc2C1
inactive: all assays above

CCNC(=O)Nc1ccc2c(c1)C(=O)N(C)[C@@H]1CC[C@H](CC(=O)N[C@@H](C)c3ccccc3)O[C@@H]1CO2
inactive: all assays above

COc1ccc(CN(C)C[C@H]2OCCCC[C@@H](C)Oc3ccc(NC(=O)c4ccccc4)cc3C(=O)N([C@H](C)CO)C[C@@H]2C)cc1
inactive: all assays above
